Laboratory results published in PubChem BioAssay (Tox21).
“And” between values parts separate entries of the source, which are not always exact repeats. Equal values may be shown once. Inconclusive results are not listed. Where a structure was tested more than once in an assay, its records may differ in their call. The source made the active and inactive calls. Unless noted, the call rests on the fitted dose curve.

Experiments:
[1] = qHTS assay to identify small molecule antagonists of the vitamin D receptor (VDR) signaling pathway - cell viability counter screen (AID 743225; active means well fitted curve in the direction sought with a large enough effect in the repeat runs; an effect the other way counts as inactive or inconclusive; further: nearly all actives have a fitted effect of over 50% in size; further: potency means the concentration at half of the fitted maximal effect; on viability change, negative = cytotoxic: on the % scale 0 is the no-effect control and ±100 the full control effect)
Procedure, shortened: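 Cytotoxicity toward the VDR-bla HEK 293T line was scored by ATP-based CellTiter-Glo luminescence, read in the wells already used for the beta-lactamase readout after 16 h compound treatment under 3 nM 1-alpha,25-dihydroxyvitamin D3 stimulation.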

[2] = qHTS assay to identify small molecule agonists of the NFkB signaling pathway (AID 1159509; active means well fitted curve in the direction sought with a large enough effect in the signal ratio in the repeat runs, not every such curve was filed as active; the % refers to the signal ratio; further: series mostly up to about 61 µM; on the % scale 0 is the no-effect control and ±100 the full control effect)
Procedure, shortened: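 After overnight attachment, reporter cells received test compounds, DMSO or positive controls and were incubated 5 hr at 37 C. FRET substrate was then added for 1.5 hr at room temperature before dual-emission fluorescence reading.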

[3] = qHTS assay to identify small molecule agonists of the NFkB signaling pathway - cell viability counter screen (AID 1159515); further: series mostly up to about 61 µM; on the % scale 0 is the no-effect control and ±100 the full control effect; nearly all actives have a fitted effect of over 55% in size
Procedure, shortened: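 Multiplexed viability readout: after the 5 hr compound exposure and 1.5 hr FRET substrate step, CellTiter-Glo reagent went into the same NFkB-bla ME-180 wells; ATP luminescence was measured after 30 min at room temperature.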

[4] = qHTS assay to identify small molecule agonists of the endoplasmic reticulum stress response signaling pathway (AID 1159516; active means well fitted activation curve with a large enough effect in the signal ratio in the repeat runs, not every such curve was filed as active; the % refers to the signal ratio; further: on the % scale 0 is the no-effect control and ±100 the full control effect)
Procedure, shortened: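 Tox21 10K library screened in quantitative HTS format on ESRE-bla HeLa cells, a beta-lactamase reporter under ER stress response element control; 5 hr treatment, FRET read.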

[5] = qHTS assay to identify small molecule agonists of the endoplasmic reticulum stress response signaling pathway - cell viability counter screen (AID 1159517); further: nearly all actives have a fitted effect of over 50% in size; further: potency means the concentration at half of the fitted maximal effect
Procedure, shortened: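 Luminescence readout: CellTiter-Glo, 30 min RT, same wells as the ESRE-bla reporter read. HeLa ESRE-bla, 1,500 cells/well, o/n 37 C; cpd 5 hr 37 C/5% CO2.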

[6] = qHTS assay to identify small molecule antagonists of the retinoid-related orphan receptor gamma (ROR-gamma) signaling pathway - cell viability counter screen (AID 1159520; active means well fitted curve in the direction sought with a large enough effect in the repeat runs; an effect the other way counts as inactive or inconclusive; further: nearly all actives have a fitted effect of over 50% in size; further: potency means the concentration at half of the fitted maximal effect)
Procedure, shortened: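 Tet-on ROR gamma CHO cells (1,000/well) were plated 4 hr, given compounds in DMSO for 2 hr at 37 C, then induced with 1 uM final doxycycline for 16 hr. Viability was read as ATP by CellTiter-Glo luminescence after 30 min.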

[7] = target: Nuclear receptor ROR-gamma (Homo sapiens) (UniProt P51449); assay: qHTS assay to identify small molecule antagonists of the retinoid-related orphan receptor gamma (ROR-gamma) signaling pathway (AID 1159521; active means well fitted curve in the direction sought with a large enough effect in the repeat runs; an effect the other way counts as inactive or inconclusive; further: nearly all actives have a fitted effect of over 50% in size; further: potency means the concentration at half of the fitted maximal effect)
Procedure, shortened: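 Readout: ONE-Glo luciferase luminescence, 30 min at room temperature. System: Tet-on RORγ CHO, RORE-LUC. Sequence: compound 2 h, doxycycline 1 uM final, 16 h at 37 C.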

[8] = qHTS assay to identify small molecule agonists of the AP-1 signaling pathway (AID 1159526); further: on the % scale 0 is the no-effect control and ±100 the full control effect
[9] = target: Retinoic acid receptor RXR-alpha (Homo sapiens) (UniProt P19793); assay: qHTS assay to identify small molecule agonists of the RXR signaling pathway (AID 1159527); further: nearly all actives have a fitted effect of over 35% in size; further: potency means the concentration at half of the fitted maximal effect
Sequence of Retinoic acid receptor RXR-alpha (Homo sapiens) (P19793 whole entry, looked up): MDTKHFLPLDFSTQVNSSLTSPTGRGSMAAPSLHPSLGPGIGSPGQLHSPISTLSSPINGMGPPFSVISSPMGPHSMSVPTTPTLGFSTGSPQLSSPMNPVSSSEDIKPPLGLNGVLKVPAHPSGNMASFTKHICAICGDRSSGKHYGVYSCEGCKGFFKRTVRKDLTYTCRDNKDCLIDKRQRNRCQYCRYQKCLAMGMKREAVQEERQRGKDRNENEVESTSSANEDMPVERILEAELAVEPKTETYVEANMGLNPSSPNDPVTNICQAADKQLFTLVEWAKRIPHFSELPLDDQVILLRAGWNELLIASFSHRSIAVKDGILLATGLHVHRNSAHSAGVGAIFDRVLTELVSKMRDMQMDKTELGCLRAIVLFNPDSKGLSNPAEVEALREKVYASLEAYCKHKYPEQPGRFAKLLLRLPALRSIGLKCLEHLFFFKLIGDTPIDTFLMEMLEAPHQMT
Procedure, shortened: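 Reporter activation is measured as beta-lactamase activity via FRET substrate cleavage (emission 460/530 nm) in HEK 293T cells expressing an RXR-alpha-driven bla construct, following 16 hr compound exposure at 37 C.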

[10] = qHTS assay to identify small molecule agonists of the AP-1 signaling pathway - cell viability counter screen (AID 1159525); further: nearly all actives have a fitted effect of over 55% in size; further: potency means the concentration at half of the fitted maximal effect
Procedure, shortened: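 ME-180 AP-1-bla, 2500 cells/well, Opti-MEM + 0.5% dialyzed FBS; overnight 37 °C; cpd 15-pt titration, 5 h 37 °C; CellTiter-Glo 30 min RT; luminescence read; normalised to TOAB and DMSO controls.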

Cc1ccc(-c2nc3ccc(C)cn3c2CC(=O)N(C)C)cc1
inactive: Potency [1] | outcome [2] | outcome [3] | outcome [4] | Potency [5] | Potency [6] | Potency [7] | outcome [8]

CCOC(=O)C(SP(=S)(OC)OC)c1ccccc1 (centres undefined)
inactive: Potency [1] | outcome [2] | outcome [3] | outcome [4] | Potency [5] | Potency [6] | Potency [7] | outcome [8] | Potency [9]

O=[N+]([O-])CCO
inactive: outcome [2] | outcome [3] | outcome [4] | Potency [5] | Potency [6] | Potency [7] | outcome [8] | Potency [9]

CCOC(=O)C(Cl)Cc1cc(-n2nc(C)n(C(F)F)c2=O)c(F)cc1Cl (centres undefined)
inactive: Potency [1] | outcome [2] | outcome [3] | outcome [4] | Potency [5] | Potency [6] | Potency [7] | outcome [8] | Potency [9]

BrCCc1ccccc1
inactive: Potency [1] | outcome [2] | outcome [3] | outcome [4] | Potency [5] | Potency [6] | Potency [7] | outcome [8]

O=P(O)(O)c1ccccc1
inactive: Potency [1] | outcome [2] | outcome [3] | outcome [4] | Potency [5] | Potency [6] | Potency [7] | outcome [8]

CC(C)(C)C(=O)C(Cl)Cl
inactive: outcome [2] | outcome [3] | outcome [4] | Potency [5] | Potency [6] | Potency [7] | outcome [8] | Potency [9]

CCN(CC)CCOC(=O)C(O)(c1ccccc1)c1ccccc1
inactive: Potency [1] | outcome [2] | outcome [3] | outcome [4] | Potency [5] | Potency [6] | Potency [7] | outcome [8] | Potency [9]

CC(C)(N)Cc1ccccc1Cl
inactive: Potency [1] | outcome [2] | outcome [3] | outcome [4] | Potency [5] | Potency [6] | Potency [7] | outcome [8] | Potency [9]

CCN(CCO)CCn1c(Cc2ccccc2)nc2c1c(=O)n(C)c(=O)n2C
inactive: Potency [1] | outcome [2] | outcome [3] | outcome [4] | Potency [5] | Potency [6] | Potency [7] | outcome [8] | Potency [9]

NNCc1ccccc1
inactive: Potency [1] | outcome [2] | outcome [3] | outcome [4] | Potency [5] | Potency [6] | Potency [7] | outcome [8]
active: Potency [9] 22.3 µM

COC(=O)c1ccc(CBr)cc1
inactive: Potency [1] | outcome [2] | outcome [3] | outcome [4] | Potency [5] | Potency [6] | Potency [7] | outcome [8] | Potency [9]

BrCC1CO1 (centres undefined)
inactive: Potency [1] | outcome [2] | outcome [3] | outcome [4] | Potency [5] | Potency [6] | Potency [7] | outcome [8] | Potency [9]

COc1ccc(CN2CCNCC2)c(OC)c1OC
inactive: Potency [1] | outcome [2] | outcome [3] | outcome [4] | Potency [5] | Potency [6] | Potency [7] | outcome [8] | Potency [9]

C#CC(C)(C)O
inactive: Potency [1] | outcome [2] | outcome [3] | outcome [4] | Potency [5] | Potency [6] | Potency [7] | outcome [8] | Potency [9]

CCC1(c2cccc(O)c2)CCCCN(C)C1 (centres undefined)
inactive: Potency [1] | outcome [2] | outcome [3] | outcome [4] | Potency [5] | Potency [6] | Potency [7] | outcome [8] | Potency [9]

CCOC(=O)CCl
inactive: outcome [2] | outcome [3] | outcome [4] | Potency [5] | Potency [6] | Potency [7] | outcome [8] | Potency [9]

O=C(O)C(F)(F)C(F)(F)C(F)(F)C(F)(F)C(F)(F)C(F)(F)F
inactive: Potency [1] | outcome [2] | outcome [3] | outcome [4] | Potency [5] | Potency [6] | Potency [7] | outcome [8] | Potency [9]

CCCCS(=O)(=O)Cl
inactive: Potency [1] | outcome [2] | outcome [3] | outcome [4] | Potency [5] | Potency [6] | Potency [7] | outcome [8] | Potency [9]

CS(=O)(=O)Cl
inactive: Potency [1] | outcome [2] | outcome [3] | outcome [4] | Potency [5] | Potency [6] | Potency [7] | outcome [8] | Potency [9]

ClCCCCCCCl
inactive: Potency [1] | outcome [2] | outcome [3] | outcome [4] | Potency [5] | Potency [7] | Potency [10] | outcome [8] | Potency [9]

O=C(Cl)C(Cl)(Cl)Cl
inactive: outcome [2] | outcome [4] | Potency [5] | Potency [6] | Potency [7] | Potency [10] | outcome [8] | Potency [9]

C[C@H]1CCCC(=O)CCC/C=C/c2cc(O)cc(O)c2C(=O)O1
47.2 µM (active) and inactive: Potency [5]
20.9 µM (active) and inactive: Potency [7]
inactive: Potency [1] | outcome [2] | outcome [3] | outcome [4] | Potency [10] | outcome [8] | Potency [9]

C=C1CC[C@@]2(O)[C@H]3Cc4ccc(O)c5c4[C@@]2(CCN3CC2CC2)[C@H]1O5
inactive: Potency [1] | outcome [2] | outcome [3] | outcome [4] | Potency [5] | Potency [7] | Potency [10] | outcome [8] | Potency [9]

COc1ccc2c(C(=O)c3ccc(Cl)cc3)c(C)n(CC(=O)O)c2c1
inactive: Potency [1] | outcome [2] | outcome [3] | outcome [4] | Potency [5] | Potency [7] | Potency [10] | outcome [8] | Potency [9]

CCOC(=O)N(C)N=O
inactive: Potency [1] | outcome [2] | outcome [4] | Potency [5] | Potency [6] | Potency [7] | Potency [10] | outcome [8] | Potency [9]

CCOc1cc(OP(=S)(OC)OC)nc(CC)n1
inactive: Potency [1] | outcome [2] | outcome [3] | outcome [4] | Potency [5] | Potency [7] | Potency [10] | outcome [8]

COP(=O)(OC)O/C(C)=C/C(=O)N(C)C
inactive: outcome [2] | outcome [3] | outcome [4] | Potency [5] | Potency [7] | Potency [10] | outcome [8] | Potency [9]

N#CN
inactive: Potency [1] | outcome [2] | outcome [3] | outcome [4] | Potency [5] | Potency [7] | Potency [10] | outcome [8]

COC(=O)c1ccccc1CS(=O)(=O)NC(=O)Nc1nc(OC)cc(OC)n1
inactive: outcome [2] | outcome [4] | Potency [5] | Potency [6] | Potency [7] | Potency [10] | outcome [8] | Potency [9]

Cc1cccc2sc3nncn3c12
inactive: Potency [1] | outcome [2] | outcome [3] | outcome [4] | Potency [5] | Potency [7] | Potency [10] | outcome [8] | Potency [9]

Brc1c(Br)c(Br)c(Br)c(Br)c1Br
inactive: activation [2] 0.368% [at 6.95 µM] | activation [4] -0.555% [at 6.95 µM] | activity change, negative = cytotoxicity [5] 1.86% [at 6.95 µM] | activity, negative = cytotoxicity [6] 1.32% [at 8.39 µM] | activity change, negative = inhibition [7] 19.7% [at 8.39 µM] | viability change, negative = cytotoxic [10] -3.27% [at 6.97 µM] | activation [8] -7% [at 6.97 µM] | activation [9] 13.1% [at 6.98 µM]

COc1cccc([C@@]2(O)CCCC[C@@H]2CN(C)C)c1
inactive: Potency [1] | outcome [2] | outcome [3] | outcome [4] | Potency [5] | Potency [7] | Potency [10] | outcome [8] | Potency [9]

CNC(=O)NC(O)C(Cl)(Cl)Cl (centres undefined)
inactive: Potency [1] | outcome [2] | outcome [3] | outcome [4] | Potency [5] | Potency [7] | Potency [10] | outcome [8] | Potency [9]

CCOC1Oc2ccc(OS(C)(=O)=O)cc2C1(C)C (centres undefined)
inactive: Potency [1] | outcome [2] | outcome [3] | outcome [4] | Potency [5] | Potency [7] | Potency [10] | outcome [8] | Potency [9]

CCOC(=O)COc1ccc(Cl)cc1Cl
inactive: Potency [1] | outcome [2] | outcome [3] | outcome [4] | Potency [5] | Potency [7] | Potency [10] | outcome [8]

CCOP(=S)(OCC)SCCl
inactive: Potency [1] | outcome [2] | outcome [3] | outcome [4] | Potency [5] | Potency [7] | Potency [10] | outcome [8] | Potency [9]

CC(=NC#N)N(C)Cc1ccc(Cl)nc1
inactive: Potency [1] | outcome [2] | outcome [3] | outcome [4] | Potency [5] | Potency [7] | Potency [10] | outcome [8] | Potency [9]

[P]#[In]
inactive: Potency [1] | outcome [2] | outcome [3] | outcome [4] | Potency [5] | Potency [7] | Potency [10] | outcome [8] | Potency [9]

NCC1(CC(=O)O)CCCCC1
inactive: outcome [2] | outcome [3] | outcome [4] | Potency [5] | Potency [7] | Potency [10] | outcome [8] | Potency [9]

CN(C)C(=O)Oc1cc(OC(=O)N(C)C)cc(C(O)CNC(C)(C)C)c1 (centres undefined)
inactive: Potency [1] | outcome [2] | outcome [3] | outcome [4] | Potency [5] | Potency [7] | Potency [10] | outcome [8]

CON(C)C(=O)Nc1ccc(Br)c(Cl)c1
inactive: outcome [2] | outcome [4] | Potency [5] | Potency [6] | Potency [7] | Potency [10] | outcome [8] | Potency [9]

CCOC(=O)CC(SP(=S)(OC)OC)C(=O)OCC (centres undefined)
inactive: outcome [2] | outcome [3] | outcome [4] | Potency [5] | Potency [7] | outcome [8]

O=C1C2CC=CCC2C(=O)N1SC(Cl)(Cl)Cl (centres undefined)
inactive and 48.2 µM (active): Potency [10]
inactive and 21.5 µM (active): Potency [1]
inactive: outcome [2] | outcome [3] | outcome [4] | Potency [5]
inactive and 1.9 µM (active): Potency [6]

CN(C)C1CCCCC1
inactive: Potency [1] | outcome [2] | outcome [3] | outcome [4] | Potency [5] | Potency [7] | Potency [10] | outcome [8] | Potency [9]
